In the library only some 2.6% were active in any assay of this set; here they are far more common.
SIAE primary: inhibitors of human sialic acid acetylesterase SIAE; Q9HAT2; SIAE FP-Rh probe binding, fluorescence polarization; inhibition, % at 9.66 µM; actives 0.69% (n = 370,000); AID 1053197;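 active = inhibition above a cutoff: mean of compounds within the control limits plus 3 SD of those, cut at about 17% in these data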
TCR CD3 inh: blocks the human TCR-CD3 interaction; TAMRA-labeled TCR probe fluorescence, biochemical; inhibition, % at 9.4 µM; AID 651800; actives 0.37% (n = 360,000); in the data active = inhibition above about 19%;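 note: recombinant mutant TCR 2C K166C tagged with TAMRA read by polarization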
PAD4 inh: inhibitors of human PAD4; AID 485272; actives 0.41% (n = 330,000); inhibition, % at 6.36 µM; recombinant PAD4, RCA probe fluorescence polarization; Q9UM07;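 active = percent inhibition above a cutoff equal to the mean of all tested compounds plus 3 SD, cut at about 15% in these data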
PME-1 inh: PME-1 (human) inhibition. actives 0.53% (n = 320,000). recombinant PME-1, FP-Rh probe fluorescence polarization. Q9Y570. inhibition, % at 5.9 µM. AID 2130;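 active = inhibition above the campaign mean of all compounds plus 3 SD, cut at about 26% in these data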;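 note: competitive labeling of PME-1 active site by serine hydrolase directed probe; inhibitors block probe labeling so polarization falls and inhibition rises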
Target sequence (Q9Y570 whole entry, looked up): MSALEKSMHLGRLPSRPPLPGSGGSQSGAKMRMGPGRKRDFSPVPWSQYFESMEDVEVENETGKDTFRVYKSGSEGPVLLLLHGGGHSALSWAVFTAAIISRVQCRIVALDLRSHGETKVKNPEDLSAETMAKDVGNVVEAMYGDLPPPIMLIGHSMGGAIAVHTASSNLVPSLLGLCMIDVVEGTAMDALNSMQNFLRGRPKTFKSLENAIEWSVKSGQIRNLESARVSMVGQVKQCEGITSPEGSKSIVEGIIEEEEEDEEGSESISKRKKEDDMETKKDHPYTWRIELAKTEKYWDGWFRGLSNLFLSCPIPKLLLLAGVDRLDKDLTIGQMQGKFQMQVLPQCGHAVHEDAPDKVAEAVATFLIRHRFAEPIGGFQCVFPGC
PRMT1 inh: blocks human protein arginine methyltransferase 1. Q99873. inhibition, % at 2.79 µM. recombinant PRMT1, activity-based probe fluorescence polarization. actives 1.3% (n = 370,000). AID 652257;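 active = inhibition above about 21% made by adding two undisclosed values, limit read from the data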
Fam108B inh: counter-screen for RBBP9 inhibitors: inhibitors of mouse Fam108B; recombinant Fam108B, FP-Rh probe fluorescence polarization; inhibition, % at 9.51 µM; actives 0.33% (n = 300,000);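 active = inhibition above the screen mean inhibition plus 3 SD, computed separately per campaign, cut at about 18% in these data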;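 note: inhibitors lower polarization as less probe binds the enzyme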
PRMT1 inh conf: confirmation of human PRMT1 inhibitors. inhibition, % at 2.79 µM. shares compounds with PRMT1 inh. actives 42% (n = 3,300). recombinant His-PRMT1, activity-based probe fluorescence polarization;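 active = mean inhibition across replicates above the hit cutoff derived for the earlier primary screen, cut at about 22% in these data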
Of the large screens only hits and unclear results are named; the others gave an inactive call (follow-up assays come after a bar, where shown).

NC(=O)c1ccccc1NCC(=O)c1ccc(F)cc1	PRMT1 inh 34 | PRMT1 inh conf inactive
C=CCN1C(=O)[C@@H](CC(=O)NCc2ccc(OC)c(OC)c2)[C@]2(C(=O)OCC)CCCCC/C=C/12	none (no result: TCR CD3 inh, PAD4 inh, PME-1 inh, Fam108B inh)
CCN(CC)C(C)C(=O)Nc1c2c(cc3c1CCC3)CCC2 (centres undefined)	none
CC1=C(C(=O)O)N2C(=O)C(NC(=O)c3nn(C)c(C)c3Cl)C2SC1 (centres undefined)	PRMT1 inh 29 | PRMT1 inh conf 38
Cc1ccc(-n2c(C)nn(Cc3ccc([N+](=O)[O-])cc3)c2=O)cc1	none
O=c1ccc2cc(S(=O)(=O)N3CCN(c4ccccc4)CC3)ccc2[nH]1	none
CCNc1cccc2c1C(=O)N(C)C2=O	PRMT1 inh 44 | PRMT1 inh conf 46
O=C(C1CCN(Cc2ccccc2)CC1)N1CCCC1	none
CCN(CC)C(=S)SSC(=S)N(CC)CC	PRMT1 inh 74 | PRMT1 inh conf 80
CCNC(=O)NC(=O)C(C)Sc1ccc2c(c1)OCCO2 (centres undefined)	none
CCc1ccc2nc(N(CCCN(C)C)C(=O)c3ccc(S(=O)(=O)N4CCCc5ccccc54)cc3)sc2c1	none
C=CCn1c(COc2ccc(Cl)cc2)nnc1SCC(=O)c1ccccc1	none (no result: TCR CD3 inh, PAD4 inh, PME-1 inh, Fam108B inh)
CSc1ccc(NC(=O)CSc2nc3[nH]c(=O)cc(O)c3s2)cc1	PRMT1 inh 48 (no result: Fam108B inh) | PRMT1 inh conf inactive
Nc1ncnc2[nH]c(=S)[nH]c12	none (no result: PAD4 inh, PME-1 inh, Fam108B inh)
O=C1OC(NC(=O)c2ccccc2)C(n2cc(CO)nn2)=C1Cl (centres undefined)	PRMT1 inh 65 | PRMT1 inh conf 67
O=C(Nc1ccc(Oc2cccc(C(F)(F)F)c2)nc1)c1ccco1	none
COc1ccccc1C(=O)CSc1nnc(-c2ccncc2)n1-c1ccc(Cl)cc1	none (no result: TCR CD3 inh, PAD4 inh, PME-1 inh, Fam108B inh)
Cc1ccc(-n2c(SCC(=O)Nc3ccc4cn[nH]c4c3)nnc2-c2ccccc2)cc1	none (no result: TCR CD3 inh, PAD4 inh, PME-1 inh, Fam108B inh)
CCN(CC)c1ccc(/C=C2/SC(=O)N(C(C)C)C2=O)o1	PRMT1 inh 27 (no result: PAD4 inh, PME-1 inh, Fam108B inh) | PRMT1 inh conf inactive
O=S(=O)(c1ccc(Cl)c(NC(=S)Nc2cccc(O)c2)c1)N1CCOCC1	none
COc1cccc2c(SCC(=O)N/N=C/c3ccc(O)cc3O)cc(C)nc12	PRMT1 inh 46 (no result: PAD4 inh, PME-1 inh, Fam108B inh) | PRMT1 inh conf inactive
Cc1ccc(N2CCN(/N=C\c3cccnc3)CC2)cc1	none (no result: TCR CD3 inh, PAD4 inh, PME-1 inh, Fam108B inh)
COCCN(C(=S)Nc1c(C)cccc1C)C(C)c1cccnc1 (centres undefined)	none
Cc1cc(C)n(CCc2nc(-c3ccc(C)o3)cs2)n1	PRMT1 inh 68 | PRMT1 inh conf 34
O=C(NCC1CCCO1)c1cc(-c2ccco2)nc2ccccc12 (centres undefined)	PRMT1 inh 72.6 | PRMT1 inh conf inactive
Cc1c(N2C(=O)/C(=C\c3ccccc3O)SC2=S)c(=O)n(-c2ccccc2)n1C	PRMT1 inh 47.1 | PRMT1 inh conf 82.7
CCC1(C)Cc2c(C#N)c(N)sc(=S)c2CO1 (centres undefined)	PRMT1 inh 28 | PRMT1 inh conf 27
Cc1ccc(/C=C/C(=O)Nc2cccc3cccnc23)o1	PRMT1 inh 59.0 | PRMT1 inh conf 22.7
O=C(Cc1cccs1)N/N=C/C=C\c1ccco1	none
COc1ccccc1/C=N/NC(=O)CSc1cc(C)nc2ccccc12	PRMT1 inh 33 | PRMT1 inh conf inactive
NC(CO)C(=O)NNCc1ccc(O)c(O)c1O (centres undefined)	PRMT1 inh 30 | PRMT1 inh conf 41
O=C(C1CCN(C2CC(=O)N(c3ccc(Cl)cc3)C2=O)CC1)N1CCOCC1 (centres undefined)	PRMT1 inh 27 | PRMT1 inh conf inactive
O=C(Nc1nc2ccccc2s1)c1ccc(F)cc1	none
C=CCN1[C@H](CC(C)C)COc2cccc(F)c2S1(=O)=O	none (no result: TCR CD3 inh, PAD4 inh, PME-1 inh, Fam108B inh)
CCOc1ccc(-n2c(SCC(=O)Nc3ccc4c(c3)c3ccccc3n4CC)nnc2-c2cccnc2)cc1	none (no result: TCR CD3 inh, PAD4 inh, PME-1 inh, Fam108B inh)

Bioassay records as filed in PubChem BioAssay.
